Resorufin fluor = compound fluoresces in the resorufin spectral region | 59,000 tested, 0.04% active | max dye-equivalent concentration, M | AID 588 | Compound fluorescence, resorufin region 547/598 nm, buffer; hits give high values
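Dye-equivalent concentration values derive from comparing each well's 547/598 nm fluorescence against resorufin standards included on every plate. Incubation was 15 min at room temperature in 100 mM Tris, pH 8.0.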
Rhodamine autofl = compound fluoresces in the rhodamine spectral region; Rhodamine-region fluorescence, 547/598 nm, Tris buffer; hits give high values; max dye-equivalent concentration, M; 59,000 tested, 0.05% active; AID 594; in the data active = max dye-equivalent concentration above about 11 nM; inconclusive = between about 1.1 nM and that limit
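Compound fluorescence in 100 mM Tris, pH 8.0, read after 15 min at room temperature with 547 nm excitation and 598 nm emission. Output is dye-equivalent concentration from an on-plate rhodamine standard series.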
TexasRed autofl = compound fluoresces in the Texas Red spectral region | 59,000 tested, 0.06% active | max dye-equivalent concentration, M | AID 587 | Compound fluorescence, Texas Red channel, 547/618 nm; hits give high values; in the data active = max dye-equivalent concentration above about 10 nM; inconclusive = between about 1.1 nM and that limit
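Compound fluorescence was read after 15 min at room temperature in 100 mM Tris, pH 8.0, using 547 nm excitation and 618 nm emission across a concentration series. It was expressed as Texas Red dye-equivalent concentration from an on-plate standard curve.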
Fluorescein autfl = fluorescein region autofluorescence; Compound autofluorescence, 480/540 nm, fluorescein-equivalent; hits give high values; max fluorescein-equivalent concentration, M; 59,000 tested, 0.91% active; in the data active = max fluorescein-equivalent concentration above about 10 nM; inconclusive = between about 1.1 nM and that limit
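Fluorescein stocks ranging 3 mM down to 300 nM, plus DMSO blanks, were pinned alongside compounds to build a per-plate standard curve. Buffer: 100 mM Tris, pH 8.0. Incubation 15 min, room temperature; filters 480/540 nm.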
A647 autofl = compound autofluorescence in A647 spectral region; max dye-equivalent concentration, M; Compound fluorescence, A647 channel (570/671 nm), Tris buffer; 59,000 tested, under 10 active
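Compounds pinned into 100 mM Tris pH 8.0, 15 min at room temperature, then read with 570 nm excitation/671 nm emission filters. Fluorescence normalized to an on-plate six-point Alexa 647 standard curve, giving dye-equivalent concentration per compound concentration.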
A488 fluor = A488 region autofluorescence; compound autofluorescence, A488 spectral region, dye equivalency; Compound Type: qHTS ECL - MLSMR; max dye equivalency, M; 59,000 tested, 0.1% active; AID 591
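Autofluorescence read at ex 480/em 540 nm after 15 min RT in 100 mM Tris pH 8.0; compound signal normalized to A488 standard series on each plate, reported as dye-equivalent concentration at each test concentration.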
Each line names hits and unclear results; the compound was inactive in the other large screens; ! = not confirmed by another sample. An excerpt weighted towards active compounds, which were near 0.95% of everything screened. Unless noted, no rule for the calls is given here.

O=C1CN(/N=C\c2ccc([N+](=O)[O-])o2)C(=O)N1	TexasRed autofl inconclusive, Fluorescein autfl 1.61e-07M, A488 fluor inconclusive
O=C1CCC[C@H]1C(=O)Nc1ccc2ccccc2c1	none
c1ccc(CC2CCN(c3nc4ccccc4n4nnnc34)CC2)cc1	Fluorescein autfl inconclusive
CCOC(=O)CNC(=O)c1cc(-c2ccc3c(c2)OCCO3)oc1C	Fluorescein autfl 4.5e-08M, A488 fluor inconclusive
COc1cccc(Cn2c(N)c(C#N)c3nc4ccccc4nc32)c1OC	Fluorescein autfl 1.26e-08M
CN1C(C(=O)Nc2ccccn2)=C(O)c2ccccc2S1(=O)=O	Fluorescein autfl 1.2e-08M!
CC(=O)C1=C(C)N=c2s/c(=C/c3ccc4c(c3)OCO4)c(=O)n2C1c1ccc(N(C)C)cc1 (stereo unspecified)	none
Cc1cc(=O)[nH]c(SCCOc2ccc(OC(C)C)cc2)n1	Resorufin fluor inconclusive, Rhodamine autofl inconclusive, TexasRed autofl inconclusive, Fluorescein autfl 2.2e-08M
CC1CCCN(c2nc3ccccc3nc2C(C#N)C(=O)OC2CCCCC2)C1 (stereo unspecified)	TexasRed autofl inconclusive, Fluorescein autfl 1.4e-08M
COc1ccccc1/C=c1\sc2nc(-c3ccncc3)nn2c1=O	Fluorescein autfl 1.5e-08M
N[C@@H](C(=O)O)[C@@H]1C[C@H]1C(=O)O	Fluorescein autfl inconclusive
C=C1CC[C@H]2C(C)(C)[C@H](O)CC[C@]2(C)[C@@H]1COc1ccc2ccc(=O)oc2c1	none
Brc1ccc(-c2nnc3sc(CN4CCC5(CC4)OCCO5)cn23)cc1	Fluorescein autfl 1.14e-08M
CN(C)CCCO[C@H]1[C@H]([C@H](O)CO)O[C@H]2OC(C)(C)O[C@@H]21	Fluorescein autfl inconclusive
O=C(CN1C(=O)c2cccc3cccc1c23)N1CCN(c2ccccc2)CC1	none
CC(C)(C)c1onc(OCP(=O)(O)O)c1C[C@@H](N)C(=O)O	TexasRed autofl inconclusive
CN(C)C(=O)c1ccc(-c2cc(NCc3ccccc3)ncn2)cc1	none
COc1ccc(C2C3=C(CC(C)(C)CC3=O)Nc3c2c(=O)[nH]c(=O)n3Cc2ccccc2)cc1OC (stereo unspecified)	Fluorescein autfl 1.1e-08M
C[C@@H]1O[C@@H](OC[C@@H]2O[C@@H](Oc3c(-c4ccc(O)c(O)c4)oc4cc(O)cc(O)c4c3=O)[C@H](O)[C@H](O)[C@@H]2O)[C@H](O)[C@H](O)[C@@H]1O	Fluorescein autfl inconclusive
N#Cc1c(N)sc2c1CCCCCC2	none
COCCn1c(=O)c(-c2cccs2)nc2cnc(Oc3ccccc3)nc21	none
Cc1sccc1C1C(C#N)=C(N)SC(N)=C1C#N	Fluorescein autfl 1.2e-08M
CC1(C)Cc2c(C#N)c(N)sc(=S)c2CS1	Fluorescein autfl 1.1e-08M
O=C(CCC1COc2ccccc2O1)Nc1cccnc1 (stereo unspecified)	Fluorescein autfl 1.7e-08M
COc1ccccc1-c1cc(NCc2cnc(C)cn2)ncn1	none
N#CC1=C(N)SC(N)=C(C#N)C1CCc1ccccc1	Fluorescein autfl 1.21e-08M
O=C(NCc1ccc(F)cc1)C1CCN(C(=O)NCc2ccccc2)CC1	Fluorescein autfl 1e-08M
C/C(=C\CNc1ncnc2c1ncn2[C@@H]1O[C@@H](CO)[C@@H](O)[C@H]1O)CO	none
Cn1cnnc1Sc1nc2ccccc2nc1NS(=O)(=O)c1ccccc1	Fluorescein autfl inconclusive
CCOC(=O)N1CCN(c2nc3ccccc3nc2C(C#N)C(=O)NCCc2ccccc2)CC1 (stereo unspecified)	Fluorescein autfl 1.1e-08M
Cc1ccc(/C=C/C2=Cc3c(sc(NC(=O)CSc4n[nH]c(N)n4)c3C#N)C(C)(C)C2)o1	Resorufin fluor 2.41e-08M, Rhodamine autofl 2.77e-08M, TexasRed autofl 5.86e-08M, Fluorescein autfl 1.18e-07M, A488 fluor inconclusive
Cn1c(CN2CCCCC2)c(C#N)c2ccccc21	Fluorescein autfl 2.47e-08M
C=C1CC[C@@H]2O[C@]2(C)CC[C@@H]2[C@H]1CC2(C)C	none
CC1=c2c(oc3cc(O)c(Nc4c(C)cc(O)cc4O)c(C)c23)=CC(=O)C1=Nc1c(C)cc(O)cc1O	Resorufin fluor 7.4e-08M, Rhodamine autofl 1.2e-07M, TexasRed autofl 2.6e-07M, Fluorescein autfl 1.5e-08M
CCOn1c(=O)c(-c2ccc(OC)cc2)[n+]([O-])c2ccccc21	none
CCC1C2CN(C(C)=O)CC=C2C(C#N)=C(N)C1(C#N)C#N (stereo unspecified)	Fluorescein autfl inconclusive
COc1cccc(C2=CC(c3ccc(C)cc3)n3ncnc3N2)c1 (stereo unspecified)	TexasRed autofl inconclusive, Fluorescein autfl 1.03e-08M
COc1ccc2c(OC)c3ccoc3nc2c1OC	TexasRed autofl inconclusive, Fluorescein autfl 1e-08M!
Oc1ccc([C@@H]2CNCc3sccc32)cc1O	Fluorescein autfl inconclusive
CCCn1c(=N)c(C(=O)NCc2ccc3c(c2)OCO3)cc2c(=O)n3cccc(C)c3nc21	Fluorescein autfl 1.4e-08M
COc1ccc(CNC(=O)c2cc3c(=O)n4ccccc4nc3n(Cc3ccco3)c2=N)cc1	Fluorescein autfl 1.95e-08M
Cn1c(CN2CCC(C(N)=O)CC2)c(C#N)c2ccccc21	TexasRed autofl inconclusive, Fluorescein autfl inconclusive
O=C1c2ccccc2-c2onc3ccc(NCCCn4ccnc4)c1c23	Resorufin fluor 6.5e-07M, Rhodamine autofl 6.2e-07M, TexasRed autofl 1.4e-07M, Fluorescein autfl 4.6e-06M, A488 fluor 2.6e-07M
CCCCOC(=O)CSc1nc(N)c(C#N)c(-c2ccc(OCC)cc2)c1C#N	TexasRed autofl inconclusive
O=C(O)[C@@H]1CCCN1Cc1cc2ccccc2c2ccccc12	Fluorescein autfl inconclusive
